Experimental data: PubChem BioAssay (EPA / NIEHS)
Activity calls are given as the source filed them. Rule for the calls: active = hit-call score of the fitted dose curve at least 0.9, where 1 is the maximum; inactive = score below 0.9.

Test: CCTE_Shafer_MEA_acute_spike_number: CCTE's Neural Acute Assay for Total Number of Spikes, Shafer Lab (AID 2284008);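 for AC50: curve fitted for decrease in spike count so AC50 reflects inhibitors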
How it was run: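 Total spike count from 40 min recordings before and during compound exposure (0.03-40 uM), given as per-well percent change. Cortical cultures from rat, DIV 13 or 15, 37 C; adaptive detection threshold 8x rms noise.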

Compound	outcome	AC50
OCCCCO	inactive	–
CN(C)C(=S)S	inactive	–
O=C(Cc1ccccc1)OCCc1ccccc1	–	3 nM (active)
Clc1cccc(Cl)c1Cl	inactive	–
Oc1ccc(Cc2ccc(O)cc2)cc1	–	4.54 nM (active)
CCCCOC(=O)COC(=O)c1ccccc1C(=O)OCCCC	–	19.6 nM (active)
Cc1cc(C(F)(C(F)(F)F)C(F)(F)F)ccc1NC(=O)c1cccc(I)c1C(=O)NC(C)(C)CS(C)(=O)=O	–	1680 nM (active)
CC1(C)[C@H](C(=O)O[C@H](C#N)c2cccc(Oc3ccccc3)c2)[C@@H]1/C=C(\Cl)C(F)(F)F	–	1180 nM (active)
CC(C)[C@@H](Nc1ccc(C(F)(F)F)cc1Cl)C(=O)OC(C#N)c1cccc(Oc2ccccc2)c1 (stereo partly specified)	–	936 nM (active)
CC(C)(C)c1ccccc1O	–	4820 nM (active)
N#Cc1cccnc1	inactive	–
